Screening results as filed in PubChem.
FAS TE block: FAS thioesterase domain inhibitors, primary screen, biochemical, fluorescence intensity, uHTS; Fatty acid synthase (Homo sapiens), P49327; recombinant FAS-TE, OMFH fluorogenic substrate, fluorescence endpoint; inhibition, % at 15 µM; 0.67% of 360,000 active; AID 602261, 2012;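 active = compounds whose normalised, plate-corrected inhibition of enzyme fluorescence in the single-dose primary screen is 50% or more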;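 also: 0% = DMSO with enzyme and 100% = substrate without enzyme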
Target sequence (P49327 whole entry, looked up, the tested form may be a part): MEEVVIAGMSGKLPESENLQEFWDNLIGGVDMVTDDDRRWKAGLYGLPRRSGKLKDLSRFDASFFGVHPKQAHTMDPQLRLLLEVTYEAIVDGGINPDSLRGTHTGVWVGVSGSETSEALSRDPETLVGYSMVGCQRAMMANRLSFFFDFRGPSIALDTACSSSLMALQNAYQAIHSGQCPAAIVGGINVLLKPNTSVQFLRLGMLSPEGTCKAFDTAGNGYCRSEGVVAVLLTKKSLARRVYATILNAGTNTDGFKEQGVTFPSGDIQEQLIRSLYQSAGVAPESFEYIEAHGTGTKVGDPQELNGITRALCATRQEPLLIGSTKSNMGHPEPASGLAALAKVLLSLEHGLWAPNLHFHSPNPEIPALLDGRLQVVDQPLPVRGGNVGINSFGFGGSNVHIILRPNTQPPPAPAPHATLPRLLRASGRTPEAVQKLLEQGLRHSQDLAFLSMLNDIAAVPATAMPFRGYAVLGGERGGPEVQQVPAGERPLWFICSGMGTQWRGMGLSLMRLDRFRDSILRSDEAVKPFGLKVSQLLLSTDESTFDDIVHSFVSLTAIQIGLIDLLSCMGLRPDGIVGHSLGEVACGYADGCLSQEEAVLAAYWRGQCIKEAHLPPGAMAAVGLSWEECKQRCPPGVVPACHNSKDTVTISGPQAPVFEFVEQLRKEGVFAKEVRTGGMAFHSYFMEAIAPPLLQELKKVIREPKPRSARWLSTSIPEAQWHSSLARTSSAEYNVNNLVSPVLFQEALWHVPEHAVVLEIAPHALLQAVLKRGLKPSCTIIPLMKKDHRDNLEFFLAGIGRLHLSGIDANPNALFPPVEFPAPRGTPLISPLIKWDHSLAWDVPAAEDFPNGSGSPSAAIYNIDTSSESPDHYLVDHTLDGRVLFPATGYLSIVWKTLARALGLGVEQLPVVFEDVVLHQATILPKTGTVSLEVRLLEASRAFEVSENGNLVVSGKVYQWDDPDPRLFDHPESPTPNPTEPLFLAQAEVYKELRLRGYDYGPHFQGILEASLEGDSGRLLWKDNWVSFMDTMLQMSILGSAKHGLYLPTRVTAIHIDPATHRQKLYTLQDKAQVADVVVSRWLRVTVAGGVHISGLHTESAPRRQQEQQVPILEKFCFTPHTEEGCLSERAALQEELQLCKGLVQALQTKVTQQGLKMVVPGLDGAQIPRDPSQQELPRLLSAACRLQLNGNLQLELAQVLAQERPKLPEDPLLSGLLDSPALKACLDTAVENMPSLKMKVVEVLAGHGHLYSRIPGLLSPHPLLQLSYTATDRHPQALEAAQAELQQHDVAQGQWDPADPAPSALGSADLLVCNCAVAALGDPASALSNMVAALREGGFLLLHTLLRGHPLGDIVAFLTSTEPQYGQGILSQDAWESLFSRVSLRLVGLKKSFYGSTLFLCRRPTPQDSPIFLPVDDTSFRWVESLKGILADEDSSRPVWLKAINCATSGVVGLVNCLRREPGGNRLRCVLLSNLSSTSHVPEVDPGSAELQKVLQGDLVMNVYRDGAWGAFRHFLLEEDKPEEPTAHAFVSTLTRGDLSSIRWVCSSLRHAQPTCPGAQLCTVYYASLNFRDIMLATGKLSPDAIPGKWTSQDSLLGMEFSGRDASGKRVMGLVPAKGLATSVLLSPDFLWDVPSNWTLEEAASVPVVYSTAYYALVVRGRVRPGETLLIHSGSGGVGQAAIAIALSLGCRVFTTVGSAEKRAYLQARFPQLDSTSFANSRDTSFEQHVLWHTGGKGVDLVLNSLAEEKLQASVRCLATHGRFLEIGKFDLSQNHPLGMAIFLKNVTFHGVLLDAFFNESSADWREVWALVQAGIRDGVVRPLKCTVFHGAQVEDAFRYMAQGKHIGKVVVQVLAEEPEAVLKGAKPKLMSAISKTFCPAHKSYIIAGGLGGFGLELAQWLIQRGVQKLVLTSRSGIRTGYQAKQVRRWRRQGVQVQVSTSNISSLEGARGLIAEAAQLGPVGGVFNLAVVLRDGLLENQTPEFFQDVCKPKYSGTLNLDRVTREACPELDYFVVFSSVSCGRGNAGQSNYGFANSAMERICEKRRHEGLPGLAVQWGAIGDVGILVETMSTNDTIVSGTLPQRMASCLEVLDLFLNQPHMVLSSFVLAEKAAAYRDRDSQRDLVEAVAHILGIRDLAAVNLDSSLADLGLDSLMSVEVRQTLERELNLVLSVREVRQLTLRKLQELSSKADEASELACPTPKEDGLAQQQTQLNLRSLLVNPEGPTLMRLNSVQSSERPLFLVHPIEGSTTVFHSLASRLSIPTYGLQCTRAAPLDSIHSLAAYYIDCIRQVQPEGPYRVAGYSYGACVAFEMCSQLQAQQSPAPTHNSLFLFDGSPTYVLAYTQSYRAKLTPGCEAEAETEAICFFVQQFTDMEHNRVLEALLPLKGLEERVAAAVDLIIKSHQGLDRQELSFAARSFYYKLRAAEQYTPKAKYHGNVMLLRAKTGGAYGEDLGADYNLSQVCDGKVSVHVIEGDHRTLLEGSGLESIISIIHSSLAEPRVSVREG
MPTP block: mitochondrial permeability transition pore inhibitors, primary screen, biochemical, isolated mouse mitochondria, absorbance; Ca2+ swelling absorbance, 30 min; 1.4% of 360,000 active; inhibition, % at 10 µM;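 active = inhibition of 50% or more, scaled per plate between neutral and stimulator controls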;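 also: 0% = DMSO wells given calcium and 100% = 1 mM EGTA wells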
Yeast superoxide: reduction of superoxide in aged yeast, primary screen, HTS. S. cerevisiae aged cells, superoxide DHE fluorescence; hits give low values. superoxide response (% of plate mean), % at 10 µM. 0.18% of 330,000 active. AID 2690, 2010;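 active = superoxide response under a set limit, about three screen SD below normal, cut at about 65% in these data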;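 also: yeast aged for seven days with compound at 30 °C before DHE staining; 100% = average MFI of all compound-treated wells on the plate with controls excluded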
aDG glyco act: activators of alpha-DG glycosylation, primary screen, uHTS, Pro5-aDG cells, AlphaScreen; alpha-DG glycosylation AlphaScreen (IIH6); 0% Pro5, 100% B10-LARGE cell signal; 0.22% of 360,000 active; activation, % at 10 µM;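 active = activation of at least 8% versus controls, or a plate z-score of at least 8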;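 also: Pro5 are CHO cells carrying HIG-tagged alpha-DG that lacks glycosylation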
Cardio protect: cardioprotection against H2O2-induced cell death, primary screen, uHTS, H9c2 cells, ATPLite luminescence; H9c2 cardiomyocytes, H2O2 injury protection, 2 h; protection from H2O2 cell death, % at 20 µM; 0.63% of 360,000 active; AID 588492, 2011;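 active = compounds giving at least 50% protection of heart cells from peroxide-induced death in the single-dose screen, raw or plate-pattern-corrected value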;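 also: 0% = DMSO wells with peroxide and 100% = DMSO wells without peroxide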
Mot1-301 SUMO: yeast Mot1-301 growth rescue at high temperature, primary screen, SUMOylation pathway inhibitor project, S. cerevisiae, ATP luminescence, 38.5C. S. cerevisiae Mot1-301 growth rescue; percent above DMSO median, 100 means doubled. growth rescue, % at 18.8 µM. 1% of 320,000 active;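 active = every valid replicate shows activation above 250% relative to neutral control wells; inactive = the rest, any valid replicate at or below 250%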;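 also: OY570 slx delta 5 strain wells were the positive control but not used for scaling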
Rh123 counter: fluorescence retest of MPTP screen hits in isolated mitochondria, single concentration; inhibition, % at 10 µM; 78% of 5,000 active; shares compounds with MPTP block; membrane potential, Rhodamine 123 fluorescence; in the data active = inhibition above about 22%;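 also: 0% = DMSO vehicle and 100% = positive control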
MPTP abs DR: mitochondrial permeability transition pore inhibitors, dose response, biochemical, absorbance, uHTS hits | shares compounds with MPTP block | isolated mitochondria swelling | IC50, µM | 58% of 780 active; in the data active = IC50 below about 20 µM
MPTP cs DR: fluorescent counter-screen in isolated mitochondria, dose response, counter-screen for MPTP inhibitor project, biochemical, fluorescence, uHTS hits | isolated mitochondria counterscreen, fluorescence read-out | AID 651564, 2012 | 49% of 780 active | shares compounds with MPTP block | IC50, µM; in the data active = IC50 below about 80 µM
* hit, by the source's call; i = inactive; x = no result shown. A selection: hits, their analogues and other compounds. The true share with any hit is near 3.8%.

SMILES	FAS TE block	MPTP block	Yeast superoxide	aDG glyco act	Cardio protect	Mot1-301 SUMO	Rh123 counter	others
O=C(COc1ccc(C(=O)c2ccccc2)cc1)Nc1cccnc1	3	81*	99	1	-11	-1	82*
CC(C)N(C(=NCc1ccccc1)NC(=O)c1ccccc1)C(C)C	-9	0	97	0	-7	66	x
CNC(=S)Nc1ccc([N+](=O)[O-])c(C)c1	0	62*	110	0	-7	3	78*
N#CC1=C(N)NC(SCc2ccc(Br)cc2)=C(C#N)C12CCCCC2	22	92*	80	0	-12	40	79*
O=C(Nc1ccc(Cl)c(Cl)c1)OCc1cccnc1	20	90*	99	1	-15	87	95*
O=C(Cn1cnc2ccccc2c1=O)NNC(=O)c1cccc([N+](=O)[O-])c1	-1	-2	84	0	8	-1	x
COc1cccc(NS(=O)(=O)NC(=O)c2c(C)[nH]c3ccccc23)c1	-8	-1	109	0	-4	-5	x
NC(=S)NN=C1c2cc(Cl)ccc2-c2c1cc(Cl)cc2[N+](=O)[O-]	15	93*	x	0	-14	x	74*
O=C(Nc1cc(S(=O)(=O)N2CCOCC2)ccc1N1CCOCC1)c1ccc([N+](=O)[O-])s1	5	0	101	3	3	-24	x
CNS(=O)(=O)c1ccc2c(c1)oc(=O)c1cc(S(=O)(=O)NC)ccc12	-10	-1	101	1	10	6	x
CC1(C(=O)NCc2ccccc2)CN(S(C)(=O)=O)CC(=O)N1CCCn1ccnc1 (stereo not given)	x	0	x	0	x	x	x
CCc1nn2cc(C(=O)c3cc(Cl)ccc3O)cnc2c1-c1ccc(F)cc1	27	100*	100	0	-28	279	93*
CCc1cccc(NC(=O)Cn2cc(C=O)c3ccccc32)c1	12	73*	100	1	-13	4	50*
CCOC(=O)N1CCN(CCC(=O)c2ccc(Cl)cc2)CC1	-3	103*	85	0	-28	-9	4	MPTP abs DR=i;MPTP cs DR=>80
O=C(Nc1ccccc1)c1cccc(-c2nnc(-c3ccccc3)o2)c1	2	3	95	0	0	x	x
CCN(CC)S(=O)(=O)c1cccc(C(=O)N[C@H](C(=O)Nc2nc3ccc(F)cc3s2)C(C)C)c1	8	55*	103	0	-11	32	72*
CCc1ccc(C(=O)NNc2ccc(S(N)(=O)=O)cc2)cc1	-4	2	116	1	-4	-6	x
Cn1c(NCCc2ccncc2)nc2cc(-c3ccsc3)sc2c1=O	3	0	x	0	-3	x	x
Cc1ccc(C(=O)NCC(=O)OCc2nc3ccsc3c(=O)[nH]2)cc1C	-5	2	x	0	10	x	x
CCN(C(=O)COC(=O)/C(C#N)=C/c1cc(C)n(CCOC)c1C)c1c(N)n(Cc2ccccc2)c(=O)[nH]c1=O	-1	0	x	0	-4	x	x
CCOc1ccc(-n2c(=O)c3c4c(sc3n(CC(=O)NCC3CCCO3)c2=O)CCC4)cc1 (stereo not given)	-2	2	91	0	1	5	x
Cn1nccc1C(=O)Nc1sc2c(c1C#N)CCCC2	-8	2	113	0	-8	2	x
CCc1nnc(NS(=O)(=O)c2ccc(NC(=S)NC(=O)/C=C/c3ccc(C(C)C)cc3)cc2)s1	51*	66*	115	0	-4	-12	42*
CCOC(=O)c1cnn(-c2sc(C(=O)OCC)c(C)c2C(=O)OCC)c1N	-61	88*	119	0	-9	-7	74*
CCOc1ccc(CCNC(=O)c2cc([N+](=O)[O-])ccc2N2CCOCC2)cc1OCC	9	0	98	0	-2	-9	x
SMILES	FAS TE block	MPTP block	Yeast superoxide	aDG glyco act	Cardio protect	Mot1-301 SUMO	Rh123 counter	others
O=C(CCN1CCCCC1)c1cccc(Cl)c1	-2	-1	x	0	-1	x	x
COC(=O)c1cc(NC(=O)c2ccc(-c3ccccc3)cc2)ccc1Cl	-1	31	96	0	-5	1	x
CCCCCCCCCCCCC/C=C/[C@@H](O)[C@@H](N)CO	-27	98*	108	0	-36	59	-8
COC(=O)c1cc(CSc2nc3ccccc3c(=O)n2C)oc1C	20	84*	116	2	-11	5	93*
O=C(Cc1ccc(Cl)cc1)Nc1ccncc1	-5	58*	105	1	-10	55	16	MPTP abs DR=i;MPTP cs DR=41*
Cc1ccsc1C(=O)N1CCC1(C)C(=O)Nc1cccc(C#N)c1 (stereo not given)	8	1	x	0	0	x	x
COc1cc(/C=N/NC(=O)c2ccc(COc3cc(C)ccc3C(C)C)cc2)cc(OC)c1O	8	8	102	2	26	125	x
CC(C)(C)CC(C)(C)c1ccc(O)c(Cc2ccc(Cl)cc2Cl)c1	31	95*	x	0	-44	x	5	MPTP abs DR=i;MPTP cs DR=6.4*
CCc1ccc(OCC(=O)NNC(=O)Cc2ccc(S(=O)(=O)N3CCOCC3)s2)cc1	-3	-2	81	0	-8	11	x
CCN(C(=O)COC(=O)c1cccc(C)c1[N+](=O)[O-])c1c(N)n(Cc2ccccc2)c(=O)[nH]c1=O	-6	-2	x	0	-1	x	x
CCN(CC)C(=O)c1ccc(S(=O)(=O)N2CCC(c3nc4ccccc4s3)CC2)cc1	2	89*	106	4	-16	-2	94*
Cc1cc([N+](=O)[O-])nn1CC(=O)N/N=C/c1ccccc1F	37	2	92	0	1	-2	x
O=C(CN(c1cccc(C(F)(F)F)c1)S(=O)(=O)c1ccc(Cl)c([N+](=O)[O-])c1)NCc1ccc(F)cc1	44	74*	95	1	-14	-3	67*
Cc1ccc2nc(SC(C)C(=O)NC3CCCC3)[nH]c2c1 (stereo not given)	-6	0	81	0	-3	3	x
